Measured values: PubChem BioAssay (Tox21)
Results filed as inconclusive are left out. The source made the active and inactive calls. Unless noted, the call rests on the fitted dose curve; in most records, active means well fitted curve in the direction sought with a large enough effect in the repeat runs; inconclusive means weak or mixed curves; inactive means no such curve, though single readings can be large; an effect the other way counts as inactive or inconclusive.

Assays:
[1] = target: Peroxisome proliferator-activated receptor delta (Homo sapiens) (UniProt Q03181); experiment: qHTS assay to identify small molecule agonists of the peroxisome proliferator-activated receptor delta (PPARd) signaling pathway (AID 743212; calls by dose curve); settings: HEK293H PPARd-UAS-bla, beta-lactamase FRET ratio, 17 h; series mostly up to 62.6 µM
In short: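 Quantitative high-throughput agonist screen in a HEK293H beta-lactamase reporter line under UAS control. Compounds in DMSO, at 37 C. Fluorescence read after 2 h with FRET substrate at room temperature.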

[2] = target: Peroxisome proliferator-activated receptor delta (Homo sapiens) (UniProt Q03181); experiment: qHTS assay to identify small molecule antagonists of the peroxisome proliferator-activated receptor delta (PPARd) signaling pathway (AID 743215; active means well fitted inhibition curve with a large enough effect in the signal ratio in the repeat runs, not every such curve was filed as active; the % refers to the signal ratio;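 further: cells stimulated with agonist L165041 at 300 nM final during compound exposure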); settings: HEK293H PPARd-UAS-bla, beta-lactamase FRET ratio, antagonist, 17 h; series mostly up to 62 µM
In short: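 With L165041 present at 300 nM final, compounds were incubated 17 h at 37 C on PPARd UAS-bla HEK293H cells. A FRET-based beta-lactamase substrate was then applied for 2 h at room temperature and fluorescence intensity recorded.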

[3] = qHTS assay to identify small molecule agonists of the farnesoid-X-receptor (FXR) signaling pathway - cell viability counter screen (AID 743218); settings: FXR-bla HEK293T viability, CellTiter-Glo luminescence, 16 h; series mostly up to 62.6 µM; further: nearly all actives have a fitted effect of over 45% in size
In short: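 After 16 h at 37 C with test compounds, FXR-bla HEK 293T cells were given LiveBLAzer B/G substrate for 2 h at RT and then CellTiter-Glo; luminescence was taken after 30 min.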

[4] = qHTS assay to identify small molecule antagonists of the farnesoid-X-receptor (FXR) signaling pathway - cell viability counter screen (AID 743221; active means well fitted cell-killing curve with a large enough effect in the repeat runs, not every such curve was filed as active; further: nearly all actives have a fitted effect of over 50% in size); settings: FXR-bla HEK293T viability, CellTiter-Glo luminescence, 16 h; series mostly up to 62.6 µM
In short: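 Luminescence from CellTiter-Glo measures cytotoxicity in GeneBLAzer FXR-UAS-bla HEK 293T cells. Cells were exposed to compounds with 50 uM chenodeoxycholic acid (final) for 16 h at 37 C, in wells also used for the reporter readout.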

[5] = qHTS assay to identify small molecule agonists of the vitamin D receptor (VDR) signaling pathway - cell viability counter screen (AID 743224); settings: VDR-bla HEK293T viability, CellTiter-Glo luminescence, 16 h; series mostly up to 62.6 µM; further: nearly all actives have a fitted effect of over 50% in size
In short: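 Here cell health was gauged by luminescent ATP detection (CellTiter-Glo, 30 min RT) in VDR-bla cells that had been incubated with test compounds for 16 h at 37C and 5% CO2.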

[6] = target: Vitamin D3 receptor (Homo sapiens) (UniProt P11473); experiment: qHTS assay to identify small molecule agonists of the vitamin D receptor (VDR) signaling pathway (AID 743222; calls by dose curve); settings: HEK293T VDR-UAS-bla, beta-lactamase FRET ratio, 16 h; series mostly up to 63.5 µM
In short: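 VDR-bla cells were seeded, left 4 h, treated with compounds in DMSO for 16 h, incubated 2 h at RT with B/G FRET substrate, and read for fluorescence.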

[7] = target: Vitamin D3 receptor (Homo sapiens) (UniProt P11473); experiment: qHTS assay to identify small molecule antagonists of the vitamin D receptor (VDR) signaling pathway (AID 743223; active means well fitted inhibition curve with a large enough effect in the signal ratio in the repeat runs, not every such curve was filed as active; the % refers to the signal ratio); settings: VDR-UAS-bla HEK293T, beta-lactamase FRET ratio, 16 h; series mostly up to 61 µM
In short: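 Antagonist mode uses 1alpha,25-dihydroxyvitamin D3 at 3 nM final as stimulus. VDR-bla cells receive compounds in DMSO, incubate 16 h at 37C, then a beta-lactamase FRET substrate for 2 h at room temperature before fluorescence measurement.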

[8] = qHTS assay to identify small molecule antagonists of the peroxisome proliferator-activated receptor delta (PPARd) signaling pathway - cell viability counter screen (AID 743213); settings: PPARd-bla HEK293H viability, CellTiter-Glo luminescence, 17 h; series mostly up to 62 µM; further: nearly all actives have a fitted effect of over 50% in size
In short: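 Same-well viability: cells pre-incubated 5 h, dosed with compound plus 300 nM L165041, kept 17 h at 37 C, FRET substrate 2 h RT, then CellTiter-Glo 30 min RT and luminescence.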

[9] = target: Bile acid receptor (Homo sapiens) (UniProt Q96RI1); experiment: qHTS assay to identify small molecule antagonists of the farnesoid-X-receptor (FXR) signaling pathway (AID 743217; active means well fitted inhibition curve with a large enough effect in the signal ratio in the repeat runs, not every such curve was filed as active; the % refers to the signal ratio); settings: HEK293T FXR-UAS-bla, beta-lactamase ratio, CDCA-stimulated, 16 h; series mostly up to 62.6 µM
In short: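 In this cell-based antagonist screen, inhibition of CDCA-driven (50 uM final) UAS-beta-lactamase expression in HEK 293T cells was measured by FRET fluorescence following 16 h compound exposure at 37 °C.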

[10] = target: Bile acid receptor (Homo sapiens) (UniProt Q96RI1); experiment: qHTS assay to identify small molecule agonists of the farnesoid-X-receptor (FXR) signaling pathway (AID 743220; active means well fitted activation curve with a large enough effect in the signal ratio in the repeat runs, not every such curve was filed as active; the % refers to the signal ratio); settings: HEK293T FXR-UAS-bla, beta-lactamase FRET ratio, 16 h; series mostly up to 62.6 µM
In short: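 Beta-lactamase reporter under UAS control in GeneBLAzer FXR HEK 293T cells (5000/well) measured with LiveBLAzer FRET substrate after 2 h at room temperature. Compound exposure lasted 16 h at 37C.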
On the % scale 0 is the no-effect control and ±100 the full control effect.

Sequence of Bile acid receptor (Homo sapiens) (Q96RI1 whole entry, looked up): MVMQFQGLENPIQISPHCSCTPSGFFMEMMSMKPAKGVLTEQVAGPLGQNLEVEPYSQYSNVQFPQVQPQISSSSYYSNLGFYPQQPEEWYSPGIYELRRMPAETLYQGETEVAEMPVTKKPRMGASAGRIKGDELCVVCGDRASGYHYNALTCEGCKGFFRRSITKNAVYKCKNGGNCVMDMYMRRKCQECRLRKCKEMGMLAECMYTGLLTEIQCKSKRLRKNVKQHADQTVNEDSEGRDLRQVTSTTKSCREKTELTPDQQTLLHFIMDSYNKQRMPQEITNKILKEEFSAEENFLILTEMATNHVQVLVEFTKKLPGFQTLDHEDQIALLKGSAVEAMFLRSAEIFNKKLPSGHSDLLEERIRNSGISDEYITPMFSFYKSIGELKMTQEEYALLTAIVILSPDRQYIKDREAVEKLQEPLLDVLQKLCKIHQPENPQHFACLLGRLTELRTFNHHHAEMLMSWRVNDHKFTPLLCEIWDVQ
Sequence of Peroxisome proliferator-activated receptor delta (Homo sapiens) (Q03181 whole entry, looked up): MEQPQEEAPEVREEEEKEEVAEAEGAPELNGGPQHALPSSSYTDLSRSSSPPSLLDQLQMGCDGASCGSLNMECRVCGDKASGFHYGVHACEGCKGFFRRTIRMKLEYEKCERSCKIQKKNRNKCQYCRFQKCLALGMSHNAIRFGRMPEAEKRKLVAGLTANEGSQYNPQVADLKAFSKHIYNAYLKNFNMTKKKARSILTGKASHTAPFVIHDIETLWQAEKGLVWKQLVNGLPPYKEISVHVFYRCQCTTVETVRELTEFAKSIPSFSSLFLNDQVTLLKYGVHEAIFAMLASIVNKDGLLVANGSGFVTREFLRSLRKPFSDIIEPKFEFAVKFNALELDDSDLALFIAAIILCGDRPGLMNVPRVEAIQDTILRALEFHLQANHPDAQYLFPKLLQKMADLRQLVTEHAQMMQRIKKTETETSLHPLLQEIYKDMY
Sequence of Vitamin D3 receptor (Homo sapiens) (P11473 whole entry, looked up): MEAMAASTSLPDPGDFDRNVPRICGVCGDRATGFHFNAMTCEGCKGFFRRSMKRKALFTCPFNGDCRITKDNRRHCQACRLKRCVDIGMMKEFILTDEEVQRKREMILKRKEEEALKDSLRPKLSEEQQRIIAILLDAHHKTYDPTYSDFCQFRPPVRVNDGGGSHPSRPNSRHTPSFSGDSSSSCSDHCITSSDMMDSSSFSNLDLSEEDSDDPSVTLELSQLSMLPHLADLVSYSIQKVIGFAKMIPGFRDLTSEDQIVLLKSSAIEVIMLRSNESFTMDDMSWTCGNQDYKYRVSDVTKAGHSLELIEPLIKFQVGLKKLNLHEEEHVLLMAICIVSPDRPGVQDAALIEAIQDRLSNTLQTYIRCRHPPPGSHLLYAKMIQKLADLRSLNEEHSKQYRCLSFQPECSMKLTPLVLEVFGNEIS

O=C1c2ccccc2C(=O)N1CO
inactive: outcome [1] | outcome [2] | outcome [3] | outcome [4] | outcome [5]

CSC(=O)c1cccc2nnsc12
inactive: outcome [1] | outcome [2] | outcome [4] | outcome [6] | outcome [7] | outcome [5]

C[C@]12C=CC(=O)C=C1[C@@H](F)C[C@@H]1[C@@H]2[C@@H](O)C[C@@]2(C)[C@H]1CC[C@]2(O)C(=O)CO
inactive: outcome [1] | outcome [2] | outcome [3] | outcome [4] | outcome [6] | outcome [7] | outcome [5]

Cc1ccc2ccccc2n1
inactive: outcome [8] | outcome [2] | outcome [4] | outcome [6] | outcome [7] | outcome [5]

CCOC(=O)CN1CCCC1=O
inactive: outcome [8] | outcome [2] | outcome [3] | outcome [4] | outcome [6] | outcome [7] | outcome [5]

Cc1ccc(N)nc1
inactive: outcome [8] | outcome [2] | outcome [9] | outcome [3] | outcome [10] | outcome [4] | outcome [5]

Nc1nc(Cl)cc(Cl)n1
inactive: outcome [8] | outcome [2] | outcome [9] | outcome [10] | outcome [4] | outcome [6] | outcome [5]

CCCCCCCCCCCCCCCCN(C)C
inactive: viability change, negative = cytotoxic [8] 1.6% [at 6.26 µM] | ratio activity, negative = inhibition [2] -0.339% [at 6.26 µM] | activity change, negative = inhibition [9] -5.41% [at 5.95 µM] | viability change, negative = cytotoxic [3] 0.68% [at 5.95 µM] | activity change, negative = cytotoxicity [4] -0.818% [at 5.95 µM] | activity change, negative = cytotoxicity [5] 12.1% [at 5.95 µM]

COc1ccc2cc(CCC(C)=O)ccc2c1
inactive: outcome [1] | outcome [3] | outcome [10] | outcome [4] | outcome [5]

CC(=O)O[C@@H]1CC2C3CCc4cc(OC(=O)c5ccccc5)ccc4C3CCC2(C)[C@H]1OC(C)=O (some centres not stated)
inactive: outcome [8] | outcome [9] | outcome [3] | outcome [10] | outcome [4] | outcome [6] | outcome [7] | outcome [5]

Cc1nc2ccc(Cl)cc2[nH]1
inactive: outcome [8] | outcome [9] | outcome [3] | outcome [10] | outcome [4] | outcome [6] | outcome [7] | outcome [5]

CCCCCCCCCCCCCCBr
inactive: outcome [8] | outcome [9] | outcome [3] | outcome [10] | outcome [4] | outcome [6] | outcome [7] | outcome [5]

CC(=O)/C=C/C=C1/C2CCC(C2)C1(C)C (configuration not stated)
inactive: outcome [8] | outcome [9] | outcome [10] | outcome [4] | outcome [6] | outcome [7] | outcome [5]

c1coc(Cn2cccc2)c1
inactive: outcome [8] | outcome [9] | outcome [3] | outcome [10] | outcome [4] | outcome [5]

CCC(=O)OCCOc1ccccc1
inactive: outcome [8] | outcome [3] | outcome [4] | outcome [6] | outcome [7] | outcome [5]

C=CCn1cc[n+](C)c1
inactive: outcome [8] | outcome [3] | outcome [4] | outcome [6] | outcome [7] | outcome [5]

CC(C)=CCC/C(C)=C\C#N
inactive: outcome [8] | outcome [3] | outcome [10] | outcome [4] | outcome [6] | outcome [7] | outcome [5]

CCCC(=O)C(CC)Sc1ccoc1C (configuration not stated)
inactive: outcome [8] | outcome [3] | outcome [4] | outcome [6] | outcome [5]

N#CC1(N)CCCCC1
inactive: outcome [8] | outcome [4] | outcome [6] | outcome [7] | outcome [5]

CCCc1ccc(O)c(OC)c1
inactive: outcome [8] | outcome [3] | outcome [4] | outcome [6] | outcome [5]

C/C=C/C(=O)CCCC
inactive: outcome [2] | outcome [9] | outcome [10] | outcome [4] | outcome [7]

CC(C)(O)c1ccc(C(C)(C)O)cc1
inactive: outcome [8] | outcome [4] | outcome [6] | outcome [5]

C=CCOC(=O)CCCCCCCC
inactive: outcome [8] | outcome [9] | outcome [10] | outcome [4] | outcome [6] | outcome [7]

COc1ccc(Cl)cc1C
inactive: outcome [8] | outcome [3] | outcome [4] | outcome [6] | outcome [5]

CC(=O)Nc1ccc(OCCOCCOc2ccc(NC(C)=O)cc2)cc1
inactive: outcome [8] | outcome [3] | outcome [4] | outcome [5]

C=CC(=O)OCCOCCOCC
inactive: outcome [8] | outcome [3] | outcome [4] | outcome [5]

CCCC(C)C(O)CC (configuration not stated)
inactive: outcome [8] | outcome [9] | outcome [3] | outcome [10] | outcome [4] | outcome [6] | outcome [5]

COCCCOc1cc(C[C@@H](C[C@H](N)[C@@H](O)C[C@H](C(=O)NCC(C)(C)C(N)=O)C(C)C)C(C)C)ccc1OC
inactive: outcome [8] | outcome [3] | outcome [4]

CC(C)OCCO
inactive: outcome [3] | outcome [4] | outcome [6] | outcome [7] | outcome [5]

CO/N=C(\C(=O)O)c1csc(NC(=O)CCl)n1
inactive: outcome [3] | outcome [4] | outcome [6] | outcome [7] | outcome [5]

CCOc1ccccc1OCCN[C@H](C)Cc1ccc(OC)c(S(N)(=O)=O)c1
inactive: outcome [3] | outcome [4] | outcome [6] | outcome [7] | outcome [5]

CCCCCCCCS(=O)(=O)O
inactive: outcome [8] | outcome [9] | outcome [3] | outcome [10] | outcome [4] | outcome [7] | outcome [5]

CC[N+](C)(CC)CC
inactive: outcome [8] | outcome [9] | outcome [3] | outcome [10] | outcome [4] | outcome [5]

CCCCOCCCC
inactive: outcome [8] | outcome [4] | outcome [6] | outcome [7] | outcome [5]

COc1cc(C(=O)NC2CCCNC2)cc(OC)c1OC (configuration not stated)
inactive: outcome [9] | outcome [3] | outcome [10] | outcome [4] | outcome [6] | outcome [7] | outcome [5]

CC(CC(=O)Cl)CC(C)(C)C (configuration not stated)
inactive: outcome [8] | outcome [3] | outcome [4] | outcome [6] | outcome [5]

COc1cnc(NS(=O)(=O)c2ccc(N)cc2)nc1
inactive: outcome [8] | outcome [4] | outcome [5]

CCCC(=O)OC
inactive: outcome [8] | outcome [3] | outcome [4] | outcome [6] | outcome [7] | outcome [5]

CN(C)CCc1c[nH]c2ccc(C[C@H]3COC(=O)N3)cc12
inactive: outcome [8] | outcome [9] | outcome [3] | outcome [10] | outcome [4] | outcome [5]

C=CCCCCCCCCOC(C)=O
inactive: outcome [9] | outcome [10] | outcome [4] | outcome [5]

CCc1ccc(CC)cc1
inactive: outcome [8] | outcome [3] | outcome [4] | outcome [6] | outcome [7] | outcome [5]

N=C(N)S(=O)O
inactive: outcome [8] | outcome [3] | outcome [4] | outcome [6] | outcome [7] | outcome [5]

O=Cc1ccc(C(=O)O)cc1
inactive: outcome [8] | outcome [3] | outcome [4] | outcome [5]

CCCCN1C(=O)c2ccccc2C1=O
inactive: outcome [9] | outcome [4] | outcome [6] | outcome [5]

CNCCc1ccccn1
inactive: outcome [8] | outcome [3] | outcome [4] | outcome [5]

Clc1cc(Cl)c(Cl)c(Cl)c1Cl
inactive: outcome [8] | outcome [3] | outcome [4] | outcome [6] | outcome [7] | outcome [5]

NC[C@H]1O[C@H](O[C@H]2[C@H](O)[C@@H](O[C@H]3O[C@H](CO)[C@@H](O)[C@H](N)[C@H]3O)[C@H](N)C[C@@H]2N)[C@H](N)[C@@H](O)[C@@H]1O
inactive: outcome [8] | outcome [3] | outcome [4] | outcome [6] | outcome [7] | outcome [5]

CCCCCCCCOCCC#N
inactive: outcome [8] | outcome [4] | outcome [6] | outcome [7] | outcome [5]

CCC(C)SSC(C)CC (configuration not stated)
inactive: outcome [8] | outcome [3] | outcome [4] | outcome [6] | outcome [7] | outcome [5]

O=C(O)Cc1ccccc1Oc1ccc(Cl)cc1Cl
inactive: outcome [8] | outcome [9] | outcome [3] | outcome [10] | outcome [4] | outcome [5]
